# Reference: PubChem BioAssay AID1224903 (Bradner/Qi Labs at DFCI, 2016)
# About 720 (1.1%) of roughly 66,000 compounds were called active. No stated cut-off is given here; in the data, active means normalised signal below about 0.5; inactive means the rest, inconclusive results apart. This excerpt belongs to a sample that is enriched for actives.
# Biological target: Chromobox protein homolog 7 (Homo sapiens) (UniProt O95931)
# Assay: blockers of CBX7 binding to H3K27me3 peptide – biochemical, AlphaScreen, primary screen (AID 1224903)
# Conditions: AlphaScreen His6-CBX7 / biotin-H3K27me3 peptide binding, stronger effect = lower value; z-score: measured here: z-score of CBX7 signal
# Sequence of Chromobox protein homolog 7 (Homo sapiens) (O95931 whole entry, looked up): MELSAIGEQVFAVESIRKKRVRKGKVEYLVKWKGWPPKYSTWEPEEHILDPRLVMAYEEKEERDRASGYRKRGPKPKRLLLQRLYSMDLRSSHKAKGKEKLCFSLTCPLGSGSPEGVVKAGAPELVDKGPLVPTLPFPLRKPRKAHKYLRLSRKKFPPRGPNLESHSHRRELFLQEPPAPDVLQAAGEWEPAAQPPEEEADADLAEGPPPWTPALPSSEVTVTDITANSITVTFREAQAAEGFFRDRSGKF
Structure (SMILES),normalised signal (fraction of DMSO),z-score
Cc1ccc2[nH]c(C)c(CCNS(=O)(=O)c3ccc(C)c(C)c3C)c2c1,0.951 (inactive),-0.467
Cc1ccc(Nc2cc(C(=O)O)c3ccccc3n2)cc1,1.11 (inactive),1.21
Cc1[nH]c2ccc(OC(F)(F)F)cc2c1CCNS(=O)(=O)c1ccc(C(C)C)cc1,0.913 (inactive),-1.89
COCCNC(=O)c1ccc2c(c1)N=C(C)c1cc(Br)ccc1S2,0.995 (inactive),-0.23
CN(Cc1ccccc1)S(=O)(=O)c1ccc(C(=O)Nc2nnc(-c3ccccc3Cl)o2)cc1,0.095 (active),-15.2
Fc1ccc(-c2cc(C(F)(F)F)nc(NCc3ccc(Cl)cc3)n2)cc1,1.25 (inactive),2.79
CC(=O)Nc1ncc2c(n1)CC(c1cccs1)CC2=O (centres undefined),0.997 (inactive),-0.0863
COc1ccc(-c2nnc(NC(=O)c3ccc(S(=O)(=O)N4CCC(C)CC4)cc3)o2)cc1,0.796 (inactive),-4.6
COc1ccc(Cl)cc1C1CC(=O)Nc2cc3c(cc21)OCO3 (centres undefined),1.03 (inactive),0.351
Cc1cccc(C)c1NC(=O)C1(N(CCc2c[nH]c3ccccc23)C(=O)c2ccccc2F)CCCCC1,0.792 (inactive),-3.78
COCCN1Cc2cccc(C(=O)NC3CCCC3)c2C1=O,1.06 (inactive),0.062
O=C(Nc1ccc(C(F)(F)F)cc1)c1n[nH]c(=O)c2ccccc12,1.17 (inactive),1.04
Cn1c(C(=O)NCCCSC2CCCCC2)cc2sc(Cl)cc21,1.03 (inactive),0.498
O=C(Nc1ccccc1C(F)(F)F)N1CCN(c2ccc3nnc(-c4ccccc4)n3n2)CC1,0.759 (inactive),-3.38
COc1ccc2c(c1OC)C(=O)N(c1ccc(O)cc1)C2,0.99 (inactive),-0.11
Cc1cc(N2CCCCC2)nc2ccc(NC(=O)CCC(=O)N3CCN(c4ccc(F)cc4)CC3)cc12,1.05 (inactive),0.868
CCCCCC(O)(CCN1CCCCC1)c1ccccc1 (centres undefined),1.09 (inactive),2.44
